# Measurements from PubChem BioAssay.
# Several values for one entry are separate records, joined by “and”; a condition that tells them apart may be missing. Identical values can stand only once. Inconclusive results are not listed. A structure can be active in one record and inactive in another. Activity calls are given as the source filed them.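 Rule for the calls, unless noted: active = normalized viability below 100% at a tested concentration; inactive = the rest.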
# How the values were obtained:
# [1] = growth inhibition of DIPG glioma cells, dose response, cell-based, SU-DIPG-XIII, MIPE4.0, CellTiter-Glo, qHTS (AID 1347061; cut-off not given, nearly all actives have AC50 up to about 37 µM;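 note: cells exposed to compound for 48 hours before readout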); conditions: SU-DIPG-XIII viability, CellTiter-Glo ATP luminescence
# [2] = growth inhibition of DIPG glioma cells, dose response, cell-based, JHH-DIPG-1, MIPE4.0, CellTiter-Glo, qHTS (AID 1347062; cut-off not given, nearly all actives have AC50 up to about 27 µM); conditions: JHH-DIPG-1 viability, CellTiter-Glo ATP luminescence
# [3] = growth inhibition of DIPG glioma cells, dose response, cell-based, SU-DIPG-IV, MIPE4.0, CellTiter-Glo, qHTS (AID 1347063; cut-off not given, nearly all actives have AC50 up to about 30 µM;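 note: compound exposure lasted 48 hours before the viability readout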); conditions: SU-DIPG-IV viability, CellTiter-Glo ATP luminescence
# [4] = SU-DIPG-VI glioma cell viability, MIPE4.0 library, CellTiter-Glo luminescence, qHTS (AID 1347066; cut-off not given, nearly all actives have AC50 up to about 30 µM;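 note: cells exposed to compound for 48 hours before readout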); conditions: CellTiter-Glo ATP luminescence
# [5] = viability loss in pontine glioma line – cell-based, SU-DIPG-XXV, MIPE5.0, CellTiter-Glo, qHTS, dose response (AID 1347065; cut-off not given, nearly all actives have AC50 up to about 26 µM;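 note: cells exposed to compound for 48 hours before ATP readout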); conditions: CellTiter-Glo ATP luminescence
# [6] = SU-DIPG-XXV glioma cell viability, MIPE5.0 library, qHTS (AID 1347068; cut-off not given, nearly all actives have IC50 up to about 30 µM)
# [7] = modifiers of HSF1 nuclear foci, imaging, Selleck Cancer Library (AID 1347162; in the data active = plate-normalised HSF1 focus index below about 0.46); conditions: human cells, at 10 µM; SSMD: measured here: HSF1 foci SSMD mean; cell count: measured here: cell number; plate-normalised HSF1 focus index: stronger effect = lower value
# [8] = ovarian cancer cell viability with rucaparib, profiling panel, oncology-focused library, rucaparib conditional (AID 1508598); conditions: patient-derived ovarian cancer cells, CellTiter-Glo viability, 144 h, stronger effect = lower value
# [9] = LFS_MB_P medulloblastoma growth inhibition, cell-based, chromothripsis tumors, cisplatin or BGB combos (AID 1671449; in the data active = inhibition above about 80%;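 note: cells exposed for 96 hours; 0% = vehicle DMSO and 100% = killing by high DMSO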); conditions: LFS_MB_P medulloblastoma cells
# [10] = HDN33 neuroblastoma growth inhibition, cell-based, chromothripsis tumors, cisplatin or BGB combos (AID 1671450; in the data active = inhibition above about 80%;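 note: cells exposed to compound for four days; 0% = vehicle DMSO and 100% = cell killing by high DMSO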); conditions: HDN33 neuroblastoma cells, stronger effect = higher value
# [11] = ICB984 medulloblastoma cell growth inhibition, synergistic combos for chromothripsis tumors, cisplatin or BGB combos (AID 1671451; call rule not given here;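 note: cells exposed for 96 hours before readout; 0% = vehicle DMSO and 100% = killing by high DMSO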); conditions: ICB984 medulloblastoma cells, drug combinations, stronger effect = higher value
# [12] = LFS_MB_1R medulloblastoma cell growth inhibition, synergistic combos for chromothripsis tumors, cisplatin or BGB combos (AID 1671452; in the data active = inhibition above about 80%;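 note: cells exposed for 96 hours before readout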); conditions: LFS_MB_1R medulloblastoma cells, stronger effect = higher value
# [13] = HTB85 osteosarcoma cell growth inhibition, synergistic combos for chromothripsis tumors, BGB or cisplatin IC20 combos (AID 1671453; in the data active = inhibition above about 80%;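 note: cells exposed for 96 hours before readout; 0% = vehicle DMSO and 100% = high DMSO killing control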); conditions: HTB85 osteosarcoma cells, drug combinations, stronger effect = higher value
# [14] = MDA-MB-436 breast carcinoma cell growth inhibition, synergistic combos for chromothripsis tumors, BGB or cisplatin combos (AID 1671458; call rule not given here;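 note: cells exposed for 96 hours; 0% = vehicle DMSO and 100% = killing by high DMSO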); conditions: MDA-MB-436 breast carcinoma growth inhibition, drug combinations, stronger effect = higher value
# [15] = growth inhibition of BT084 medulloblastoma cells, cell-based, ICGC_MB145, cisplatin and BGB IC40 combos (AID 1671461; in the data active = inhibition above about 80%;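 note: cells exposed to drugs for 96 hours; 0% = vehicle DMSO and 100% = high DMSO full killing control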); conditions: drug combinations, stronger effect = higher value
# [16] = growth inhibition of RCMB18 medulloblastoma cells, cell-based, cisplatin and BGB IC40 combos (AID 1671462; in the data active = inhibition above about 80%;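 note: cells exposed to compound for four days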); conditions: stronger effect = higher value
# [17] = growth inhibition of CRL1545 osteosarcoma cells, cell-based, cisplatin and BGB IC20 combos (AID 1671464; in the data active = inhibition above about 80%;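 note: cells exposed to compound for 96 hours before readout; 0% = vehicle DMSO and 100% = high DMSO killing control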); conditions: stronger effect = higher value
# [18] = measured here: combination with BGB IC40, at 0.05 µM
# [19] = measured here: with BGB IC20 combination, at 0.5 µM
# [20] = measured here: with cisplatin IC20 combination, at 0.5 µM
# [21] = measured here: combination with cisplatin, at 0.5 µM
smiles,measurement,setting,value
CCC[C@H]1C[C@H](C(=O)N[C@@H]([C@@H]2O[C@@H](SC)[C@@H](O)[C@@H](O)[C@H]2O)[C@H](C)Cl)N(C)C1,outcome,[1],inactive
same,outcome,[2],inactive
same,outcome,[3],inactive
same,outcome,[4],inactive
C[C@]12CC[C@H](O)CC1=CCC1C2CC[C@]2(C)C(n3cnc4ccccc43)=CCC12 (some centres undefined),outcome,[1],inactive
same,outcome,[2],inactive
same,outcome,[3],inactive
same,AC50,[5],20.9 µM (active)
same,outcome,[6],inactive
C/C(=C\C(=O)Nc1ccccc1C(=O)O)c1ccc2ccccc2c1,outcome,[1],inactive
same,outcome,[2],inactive
same,outcome,[3],inactive
same,outcome,[5],inactive
same,outcome,[4],inactive
same,SSMD,[7],2.21 and 1.02
same,cell count,[7],7410 and 6940
same,plate-normalised HSF1 focus index,[7],1.08 (inactive) and 1.06 (inactive)
same,viability,"[8]; at 0.000305 µM, OCI-C5x cells, with rucaparib 10 µM, 100% = cells with rucaparib alone",89.1% (active)
same,viability,"[8]; at 0.000305 µM, OCI-C5x cells, without rucaparib",109% (inactive)
same,viability,"[8]; at 0.000305 µM, OCI-P5x cells, with rucaparib 20 µM, 100% = cells with rucaparib alone",107% (inactive)
same,viability,"[8]; at 0.000305 µM, OCI-P5x cells, without rucaparib",103% (inactive)
same,viability,"[8]; at 0.00122 µM, OCI-C5x cells, with rucaparib 10 µM, 100% = cells with rucaparib alone",102% (inactive)
same,viability,"[8]; at 0.00122 µM, OCI-C5x cells, without rucaparib",107% (inactive)
same,viability,"[8]; at 0.00122 µM, OCI-P5x cells, with rucaparib 20 µM, 100% = cells with rucaparib alone",96.8% (active)
same,viability,"[8]; at 0.00122 µM, OCI-P5x cells, without rucaparib",101% (inactive)
same,viability,"[8]; at 0.00488 µM, OCI-C5x cells, with rucaparib 10 µM, 100% = cells with rucaparib alone",92.9% (active)
same,viability,"[8]; at 0.00488 µM, OCI-C5x cells, without rucaparib",110% (inactive)
same,viability,"[8]; at 0.00488 µM, OCI-P5x cells, with rucaparib 20 µM, 100% = cells with rucaparib alone",112% (inactive)
same,viability,"[8]; at 0.00488 µM, OCI-P5x cells, without rucaparib",103% (inactive)
same,viability,"[8]; at 0.0195 µM, OCI-C5x cells, with rucaparib 10 µM, 100% = cells with rucaparib alone",111% (inactive)
same,viability,"[8]; at 0.0195 µM, OCI-C5x cells, without rucaparib",111% (inactive)
same,viability,"[8]; at 0.0195 µM, OCI-P5x cells, with rucaparib 20 µM, 100% = cells with rucaparib alone",106% (inactive)
same,viability,"[8]; at 0.0195 µM, OCI-P5x cells, without rucaparib",112% (inactive)
same,viability,"[8]; at 0.0781 µM, OCI-C5x cells, with rucaparib 10 µM, 100% = cells with rucaparib alone",95.3% (active)
same,viability,"[8]; at 0.0781 µM, OCI-C5x cells, without rucaparib",104% (inactive)
same,viability,"[8]; at 0.0781 µM, OCI-P5x cells, with rucaparib 20 µM, 100% = cells with rucaparib alone",109% (inactive)
same,viability,"[8]; at 0.0781 µM, OCI-P5x cells, without rucaparib",113% (inactive)
same,viability,"[8]; at 0.313 µM, OCI-C5x cells, with rucaparib 10 µM, 100% = cells with rucaparib alone",94.4% (active)
same,viability,"[8]; at 0.313 µM, OCI-C5x cells, without rucaparib",111% (inactive)
same,viability,"[8]; at 0.313 µM, OCI-P5x cells, with rucaparib 20 µM, 100% = cells with rucaparib alone",109% (inactive)
same,viability,"[8]; at 0.313 µM, OCI-P5x cells, without rucaparib",110% (inactive)
same,viability,"[8]; at 1.25 µM, OCI-C5x cells, with rucaparib 10 µM, 100% = cells with rucaparib alone",95.9% (active)
same,viability,"[8]; at 1.25 µM, OCI-C5x cells, without rucaparib",108% (inactive)
same,viability,"[8]; at 1.25 µM, OCI-P5x cells, with rucaparib 20 µM, 100% = cells with rucaparib alone",116% (inactive)
same,viability,"[8]; at 1.25 µM, OCI-P5x cells, without rucaparib",118% (inactive)
same,viability,"[8]; at 5 µM, OCI-C5x cells, with rucaparib 10 µM, 100% = cells with rucaparib alone",89.8% (active)
same,viability,"[8]; at 5 µM, OCI-C5x cells, without rucaparib",98.2% (active)
same,viability,"[8]; at 5 µM, OCI-P5x cells, with rucaparib 20 µM, 100% = cells with rucaparib alone",119% (inactive)
same,viability,"[8]; at 5 µM, OCI-P5x cells, without rucaparib",117% (inactive)
same,inhibition,"[9]; at 0.5 µM, stronger effect = higher value",102% (active) and -1.28% (inactive)
same,inhibition,"[9]; measured here: combination with BGB IC20, at 0.005 µM",9.03% and -7.31%
same,inhibition,"[9]; measured here: combination with BGB IC40, at 0.005 µM",-18.4% and -24.9%
same,inhibition,[9]; [18],19.3% and -24.1%
same,inhibition,"[9]; measured here: combination with cisplatin, at 0.5 µM, stronger effect = higher value",113% and 3.01%
same,inhibition,"[9]; measured here: combination with cisplatin, at 5 µM, stronger effect = higher value",13.4% and -26.4%
same,inhibition,"[10]; BGB combo, at 5 µM",-23.7% and -49.5%
same,inhibition,[10]; at 0.5 µM,-19.3% (inactive) and -46.7% (inactive)
same,inhibition,"[10]; cisplatin combo, at 5 µM",-7.72% and -22.6%
same,inhibition,[10]; [19],-14.6% and -44.4%
same,inhibition,[10]; [20],-15.2% and -49.7%
same,inhibition,"[10]; single agent, at 5 µM",-14% and -26%
same,inhibition,"[11]; BGB IC20 combo, at 0.005 µM",-36.5% and -10.3%
same,inhibition,"[11]; BGB IC40 combo, at 0.005 µM",5.4% and -31%
same,inhibition,"[11]; BGB IC40 combo, at 0.05 µM",-10.6% and -21.5%
same,inhibition,[11]; at 0.5 µM,-6.99% (inactive) and -24.5% (inactive)
same,inhibition,"[11]; cisplatin combo, at 0.05 µM",-10.6% and -25.9%
same,inhibition,"[11]; cisplatin combo, at 0.5 µM",-7.39% and -29.2%
same,inhibition,"[11]; cisplatin combo, at 5 µM",6.72% and -34%
same,inhibition,"[11]; measured here: 5 uM single agent, at 5 µM",-9.64% and -30.6%
same,inhibition,[12]; at 0.5 µM,-15% (inactive) and -22.4% (inactive)
same,inhibition,[12]; [18],-9.05% and -43.4%
same,inhibition,[12]; [21],-18.5% and -27.8%
same,inhibition,"[12]; measured here: combination with cisplatin, at 5 µM",-22.6% and -72.2%
same,inhibition,[13]; at 0.5 µM,-22.4% (inactive) and -26.8% (inactive)
same,inhibition,"[13]; measured here: with BGB IC20, at 0.5 µM",-27.7% and -32.5%
same,inhibition,"[13]; measured here: with BGB IC20, at 5 µM",-14.9% and -24.4%
same,inhibition,"[13]; measured here: with cisplatin IC20, at 0.5 µM",-22.7% and -28.1%
same,inhibition,"[13]; measured here: with cisplatin IC20, at 5 µM",-19.8% and -17.3%
same,inhibition,"[13]; single agent, at 5 µM",-20.6% and -16.3%
same,inhibition,[14]; at 0.5 µM,-3.17% (inactive) and -21% (inactive)
same,inhibition,"[14]; measured here: BGB combination, at 0.5 µM",-3.42% and -32.5%
same,inhibition,"[14]; measured here: BGB combination, at 5 µM",-2.03% and -11.9%
same,inhibition,"[14]; measured here: cisplatin combination, at 0.5 µM",-4.64% and -12.8%
same,inhibition,"[14]; measured here: cisplatin combination, at 5 µM",-4.62% and -6.3%
same,inhibition,[15]; at 0.5 µM,-6.83% (inactive) and -5.19% (inactive)
same,inhibition,"[15]; cisplatin combination, at 0.5 µM",-15% and -25.6%
same,inhibition,"[15]; cisplatin combination, at 5 µM",-24.9% and -2.65%
same,inhibition,"[15]; measured here: BGB IC40 combination 0.05 uM, at 0.05 µM",-17.8% and 7.75%
same,inhibition,"[15]; single agent, at 5 µM",11.2% and -10.1%
same,inhibition,[16]; at 0.5 µM,-1.42% (inactive) and -24.1% (inactive)
same,inhibition,"[16]; cisplatin combo, at 5 µM",5.73% and -10.2%
same,inhibition,"[16]; measured here: BGB IC40 combination, at 0.05 µM",-5.49% and -16.6%
same,inhibition,[16]; [21],-31.4% and -50.1%
same,inhibition,"[16]; single agent, at 5 µM",-4.52% and -12.1%
same,inhibition,[17]; at 0.5 µM,-35.2% (inactive) and -65.1% (inactive)
same,inhibition,[17]; [19],-24.4% and -56.6%
same,inhibition,[17]; [20],-40.6% and -72.1%
same,inhibition,"[17]; single agent, at 0.05 µM",-15.5% and -44.7%
same,inhibition,"[17]; single agent, at 5 µM",-12.5% and -53.7%
